In PubChem BioAssay one finds composite z-score and z-score data, which are given here for 16 compounds.

Assay [1] deals with Plasmodium falciparum Sir2 (PF13_0152, Sir2A). The experiment in a line: pfSir2 binders on small-molecule microarrays, primary screen, biochemical, small-molecule microarray, 635 nm fluorescence (AID 1098).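 Note: score merges spot fluorescence intensity with its signal-to-noise ratio.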 As to conditions: small-molecule microarray binding, fluorescence 635 nm; higher = more signal.
Assay [2] is described as follows: small-molecule microarray binders of probe aDKK1, primary screen, biochemical, biotinylated probe, 635/667 nm fluorescence (AID 1099).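 Note: score merges 667nm spot fluorescence with signal to noise across triplicate slides; reference of the scale not given here.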 As to conditions: higher = more signal.
Assay [3] in a line: small-molecule microarray binders of probe aCHRDL2, primary screen, biochemical, biotinylated probe, 635/667 nm fluorescence (AID 1100). As to conditions: higher = more signal.
A short description of assay [4]: splicing luciferase reporter signal modulators, primary screen, spliceosome inhibition project, cell-based, HEK293, splice +/- reporter (AID 1101).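 Note: HEK293 cells carrying a splicing-competent luciferase reporter gene; test concentration not given here.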 To be noted: luminescence, 24 h, higher = more signal, called active from +8 up or from −8 down.
The target in assay [5] is Fibroblast growth factor 10 (Homo sapiens) (UniProt O15520). The experiment in a line: FGF10 binders on small-molecule microarrays, primary screen, biochemical, small-molecule microarray, 635 nm fluorescence (AID 1102). To be noted: FGF10 binding, fluorescence 635 nm, higher = more signal.
In assay [6] the test system is glycogen synthase kinase-3 (GSK3A per assay name; protocol says GSK3B). Put plainly: GSK3 binders on small-molecule microarrays, primary screen, biochemical, small-molecule microarray, 635 nm fluorescence, GSK3A (AID 1103). Note: the record names both GSK3A and GSK3B. As to conditions: small-molecule microarray binding, fluorescence 635 nm; higher = more signal.
The target in assay [7] is Epidermal growth factor receptor (Homo sapiens) (UniProt P00533). Put plainly: EGFR binders on small-molecule microarrays, primary screen, biochemical, small-molecule microarray, 635 nm fluorescence (AID 1104).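 Note: score merges 667 nm emission intensity with spot signal to noise over triplicate slides.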 To be noted: EGFR binding, higher = more signal.
Assay [8] has as its target Follistatin-related protein 3 (Homo sapiens) (UniProt O95633). Put plainly: FSTL3 binders on small-molecule microarrays, primary screen, biochemical, small-molecule microarray, 635 nm fluorescence (AID 1105).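 Note: score merges emission near 667 nm and signal to noise per printed spot across three slides.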 To be noted: FSTL3 binding, higher = more signal.
The target of assay [9] is Dickkopf-related protein 1 (Homo sapiens) (UniProt O94907). The experiment in a line: DKK1 binders on small-molecule microarrays, primary screen, biochemical, small-molecule microarray, 635 nm fluorescence scan (AID 1106).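 Note: score merges emission near 667 nm with signal to noise over three replicate slides.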 As to conditions: DKK1 binding, higher = more signal.
The test system of assay [10] is Inhibin beta A chain (activin A). Put plainly: INHBA (activin A) binders on microarrays, primary screen, biochemical, small-molecule microarray, 635 nm fluorescence scan (AID 1107).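 Note: mouse activin A protein probed at 4.33 µg/mL on printed slides; score merges bound-protein fluorescence near 667 nm with spot signal-to-noise.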 To be noted: small-molecule microarray binding, higher = more signal.

Activity calls are given as the source filed them.

Sequence of Follistatin-related protein 3 (Homo sapiens) (O95633 whole entry, looked up): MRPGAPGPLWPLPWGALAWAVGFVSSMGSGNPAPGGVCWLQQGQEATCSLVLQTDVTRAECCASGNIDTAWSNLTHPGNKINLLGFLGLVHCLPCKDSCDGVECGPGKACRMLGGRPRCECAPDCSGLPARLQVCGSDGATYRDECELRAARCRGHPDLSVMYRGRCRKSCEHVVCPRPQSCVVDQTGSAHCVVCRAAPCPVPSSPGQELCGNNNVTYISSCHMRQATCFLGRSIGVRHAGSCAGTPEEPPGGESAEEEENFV
Sequence of Fibroblast growth factor 10 (Homo sapiens) (O15520 whole entry, looked up): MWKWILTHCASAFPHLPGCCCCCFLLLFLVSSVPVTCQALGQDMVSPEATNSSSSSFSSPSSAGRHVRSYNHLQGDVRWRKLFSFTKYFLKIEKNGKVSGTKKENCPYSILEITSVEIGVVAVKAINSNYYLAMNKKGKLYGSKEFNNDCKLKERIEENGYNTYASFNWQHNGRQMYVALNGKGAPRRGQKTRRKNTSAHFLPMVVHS
Sequence of Epidermal growth factor receptor (Homo sapiens) (P00533 whole entry, looked up): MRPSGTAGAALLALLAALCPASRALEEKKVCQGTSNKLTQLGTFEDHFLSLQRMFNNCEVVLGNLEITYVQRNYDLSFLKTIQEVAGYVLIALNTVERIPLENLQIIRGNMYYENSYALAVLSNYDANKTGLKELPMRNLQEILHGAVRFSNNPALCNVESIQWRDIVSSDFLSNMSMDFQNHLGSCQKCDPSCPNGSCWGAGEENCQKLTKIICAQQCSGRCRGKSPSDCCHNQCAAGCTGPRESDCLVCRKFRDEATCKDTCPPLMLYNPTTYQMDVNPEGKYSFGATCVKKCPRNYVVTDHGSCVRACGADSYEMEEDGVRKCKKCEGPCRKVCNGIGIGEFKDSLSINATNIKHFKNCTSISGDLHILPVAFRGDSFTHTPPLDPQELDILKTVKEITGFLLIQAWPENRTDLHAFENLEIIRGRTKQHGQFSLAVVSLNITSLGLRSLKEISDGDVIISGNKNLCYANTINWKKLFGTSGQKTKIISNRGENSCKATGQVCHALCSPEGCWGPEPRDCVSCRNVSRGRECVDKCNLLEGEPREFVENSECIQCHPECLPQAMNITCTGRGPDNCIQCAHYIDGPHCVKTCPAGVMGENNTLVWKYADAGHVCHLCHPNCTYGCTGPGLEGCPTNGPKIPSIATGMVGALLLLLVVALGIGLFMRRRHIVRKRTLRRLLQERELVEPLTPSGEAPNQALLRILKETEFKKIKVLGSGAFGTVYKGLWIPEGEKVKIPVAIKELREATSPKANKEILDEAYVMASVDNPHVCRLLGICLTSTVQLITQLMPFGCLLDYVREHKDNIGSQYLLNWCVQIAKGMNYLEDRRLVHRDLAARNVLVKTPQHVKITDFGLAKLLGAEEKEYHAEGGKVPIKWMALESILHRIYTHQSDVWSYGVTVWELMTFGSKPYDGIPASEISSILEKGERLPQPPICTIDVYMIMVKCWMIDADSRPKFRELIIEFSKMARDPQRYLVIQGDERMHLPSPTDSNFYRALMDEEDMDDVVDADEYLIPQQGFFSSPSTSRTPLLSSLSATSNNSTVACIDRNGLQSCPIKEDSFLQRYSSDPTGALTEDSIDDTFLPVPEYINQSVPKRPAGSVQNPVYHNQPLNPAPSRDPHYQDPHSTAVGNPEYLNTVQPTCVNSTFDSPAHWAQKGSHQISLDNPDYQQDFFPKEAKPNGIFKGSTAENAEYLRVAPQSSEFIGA
Sequence of Dickkopf-related protein 1 (Homo sapiens) (O94907 whole entry, looked up): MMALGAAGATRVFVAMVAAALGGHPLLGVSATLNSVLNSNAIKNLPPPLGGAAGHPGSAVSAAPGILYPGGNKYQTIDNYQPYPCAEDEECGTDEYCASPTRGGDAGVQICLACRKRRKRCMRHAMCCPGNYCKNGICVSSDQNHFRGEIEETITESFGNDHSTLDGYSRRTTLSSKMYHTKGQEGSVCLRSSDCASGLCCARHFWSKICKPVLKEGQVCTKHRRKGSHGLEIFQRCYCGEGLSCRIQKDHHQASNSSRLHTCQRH

`COCCCN1C(=O)[C@@]2(c3ccc([N+](=O)[O-])cc3)CC(=O)N(C3CCCCC3)[C@@H]2c2ccc(CO)cc21`: the composite z-score in assay [1] is 0.555; in assay [2] it was -0.24; in [3], -0.319; in [5] it was 0.301; in assay [6] it was 0.237; in assay [7] it was -0.0732. Also, the composite z-score in assay [8] is 0.593; in assay [9], 0.3; in assay [10], 0.717. In assay [4], the z-score is -0.237 (inactive).

For `C=CCNC(=O)[C@@H]1[C@H]2C(=O)O[C@H](c3ccccc3)[C@H](c3ccccc3)N2[C@H](c2ccccc2OCCO)[C@@]12C(=O)N(C(=O)OCCOC)c1ccc(C#CCNC(N)=O)cc12`, the composite z-score in assay [1] was 1.43; in assay [2], 0.0834; in assay [3], 0.447; in assay [5] it was 0.738; in [6], 0.581; in assay [7] it was 0.444. Moreover, the results for the composite z-score in assay [8], in assay [9] and in assay [10] were 0.921, -0.0253 and 0.38, respectively. In [4], the z-score is -0.938 (inactive).

With `C=CCOC(=O)[C@@H]1[C@H]2C(=O)O[C@H](c3ccccc3)[C@H](c3ccccc3)N2[C@H](c2ccc(OCCOC(=O)[C@@H]3C[C@@H]4C(=O)N[C@@H](CCCC[N+](C)(C)C)C(=O)N4[C@@H]3c3cccc(OCCO)c3)cc2)[C@@]12C(=O)Nc1ccc(I)cc12`, the composite z-score stood at 1.09 in assay [1]; 0.0616 in [2]; 0.0011 in assay [3]; 0.591 in assay [5]; 1.19 in assay [6]; 0.779 in [7]. The results for the composite z-score in [8], in assay [9] and in assay [10] were 1.25, 0.985 and 0.195, respectively. In addition, the z-score in assay [4] is -0.874 (inactive).

Turning to `CN1C(=O)C2C=CC(C(O)c3cccs3)N(Nc3ccccc3)C2C1=O` (stereo not given), the composite z-score in assay [1] worked out at 0.748; in assay [2] it was 0.168; in assay [3], 0.272; in assay [5], 0.765; in assay [6], 0.0802; in assay [7] it was 0.007. The composite z-score is 0.174 in assay [8], -0.0478 in assay [9] and 0.693 in assay [10]. Moreover, in assay [4], the z-score is 1.46 (inactive).

In the case of `[N-]=[N+]=NCc1ccccc1C[C@]1(C(=O)O)N=C(c2ccc(OCCCO)cc2)O[C@H]1c1ccccc1N=[N+]=[N-]`, the composite z-score amounted to 1.17 in [1]; 0.621 in assay [2]; 0.435 in assay [3]; 1.12 in [5]; 1.16 in [6]; 0.386 in assay [7]. For the same compound, the values for the composite z-score in [8], in [9] and in [10] were 0.737, 0.0572 and 0.303, respectively. The z-score in [4] is -3.66 (inactive).

For `COCCOC(=O)N1C(=O)[C@@]2(c3cc(C#CC4(O)CCCCCC4)ccc31)[C@H](c1ccc(O)cc1)N1[C@H](c3ccccc3)[C@H](c3ccccc3)OC(=O)[C@H]1[C@@H]2C(=O)Nc1nc2ccccc2s1`, the composite z-score in [1] is 0.483; in [2], 1.17; in assay [3], 0.784; in assay [5], 1.35; in assay [6], 1.31; in [7], 0.487. For the same compound, the composite z-score worked out at 1.38 in assay [8], 0.857 in assay [9] and 1.33 in [10]. For the same compound, the z-score in assay [4] is -0.54 (inactive).

Take `O=C(NCc1ccc(F)cc1)[C@H]1C[C@H]2C(=O)N[C@@H](Cc3ccccc3)C(=O)N2[C@H]1c1ccc(O)cc1`: the composite z-score is 1.06 in assay [1]; -0.103 in assay [2]; 0.105 in [3]; 0.123 in [5]; -0.469 in assay [6]; -0.394 in [7]. The composite z-score in assay [8] is -0.383; in [9], 0.274; in assay [10] it was -0.266. Besides, the z-score in assay [4] is -0.41 (inactive).

For `COCCn1c(C(=O)N2CCCC2)cc2c1C[C@H]1CN(C(=O)c3ccccc3)[C@@](Cc3ccc(F)cc3)(C(=O)OC)[C@@H]21`, the composite z-score was 1.17 in [1]; 0.418 in assay [2]; 0.43 in assay [3]; -0.149 in assay [5]; 1.31 in assay [6]; 0.291 in [7]. Besides, the values for the composite z-score in [8], in assay [9] and in assay [10] were 0.664, 0.131 and 0.593, respectively. Besides, the z-score in assay [4] is -0.604 (inactive).

`C=C[C@H](COC(C)=O)N(C(=O)OC(C)(C)C)S(=O)(=O)c1ccc(Br)cc1`: the composite z-score in assay [1] worked out at 0.0995; in assay [2], 1.29; in assay [3], 0.639; in assay [5] it was 0.619; in [6], 0.484; in assay [7] it was 0.517. In addition, the composite z-score in assay [8] came to 0.507; in assay [9] it was 0.717; in [10], 0.838. For the same compound, the z-score in assay [4] was 0.353 (inactive).

As to `[N-]=[N+]=NCc1ccccc1[C@@H]1OC(c2ccc(OCCCO)cc2)=N[C@]1(CCS(=O)(=O)c1ccccc1)C(=O)NCc1ccccc1`, the composite z-score in [1] came to 1.54; in assay [2] it was 1.14; in assay [3], 0.993; in assay [5], 1.25; in [6], 1.26; in assay [7], 0.274. Besides, the results for the composite z-score in assay [8], in assay [9] and in assay [10] were 0.869, 0.494 and 1.07, respectively. In assay [4], the z-score is -0.392 (inactive).

In the case of `NCCCCCNC(=O)[C@@H]1C[C@@H]2C(=O)NCC(=O)N2[C@@H]1c1ccc(O)cc1`, the composite z-score in assay [1] was 1.15; in assay [2], -0.0246; in assay [3], -0.128; in assay [5], 1.49; in assay [6], 1.32; in assay [7] it was -0.318. The composite z-score in assay [8] stood at 1.22; in assay [9], 1.63; in [10] it was 0.294. Besides, in [4], the z-score was -0.0882 (inactive).

As to `CO[C@H]1O[C@H](CO)[C@@H](OC(=O)Nc2ccc(Br)cc2)[C@H](OC(=O)c2cc3ccccc3[nH]2)[C@H]1OC(=O)c1cc2ccccc2[nH]1`, the composite z-score in assay [1] came to 1.23; in [2], 0.165; in assay [3] it was 0.24; in assay [5], 1.19; in assay [6], 1.28; in assay [7], 0.408. Also, the figures for the composite z-score in [8], in assay [9] and in assay [10] were 0.579, 0.0104 and 0.227, respectively. The z-score in [4] is -4.44 (inactive).

Turning to `CN1C(=O)C2C=CC(C(O)c3ccc(I)cc3)N(N3CCCCC3)C2C1=O` (stereo not given), the composite z-score in assay [1] turned out to be 1.36; in assay [2] it was 0.382; in assay [3], 1.21; in assay [5], 1.07; in [6], 0.354; in assay [7] it was 0.396. Moreover, the results for the composite z-score in [8], in [9] and in assay [10] were 1.34, -0.147 and 0.72, respectively. Moreover, in [4], the z-score was 1.18 (inactive).

With `COCCCNC(=O)[C@@]1(Cc2ccccc2N=[N+]=[N-])N=C(c2ccc(OCCCO)cc2)O[C@H]1c1ccccc1N=[N+]=[N-]`, the composite z-score amounted to 1.34 in [1]; 1.04 in assay [2]; 1.25 in assay [3]; 0.935 in [5]; 0.82 in assay [6]; 0.372 in [7]. In addition, the composite z-score in assay [8] is 0.937; in [9], -0.138; in assay [10], 0.797. Further, in [4], the z-score was 1.87 (inactive).

Consider `[N-]=[N+]=Nc1ccccc1C[C@]1(C(N)=O)N=C(c2ccc(OCCCO)cc2)O[C@H]1c1ccccc1`, for which the composite z-score in assay [1] is 1.13; in [2], 0.0609; in assay [3], 0.875; in assay [5], 0.181; in assay [6], 0.532; in assay [7], -1.44. The composite z-score is -0.255 in assay [8], -0.748 in [9] and 0.511 in assay [10]. Also, in assay [4], the z-score is 0.297 (inactive).

For the compound `O=C1O[C@H](c2ccccc2)[C@H](c2ccccc2)N2[C@H]1[C@@H](C(=O)N1CCN(c3ncccn3)CC1)[C@]1(C(=O)Nc3ccc(C#CC4=CCCCC4)cc31)[C@H]2c1ccc(O)cc1`, the composite z-score in assay [1] was 0.789; in [2], -0.0869; in assay [3] it was 0.566; in assay [5], 0.76; in assay [6], 0.754; in assay [7], 0.442. Besides, the composite z-score in assay [8] is 0.738; in [9] it was -0.0441; in assay [10], -0.0074. For the same compound, in assay [4], the z-score was -0.725 (inactive).
